Assay outcomes deposited in PubChem by National Center for Advancing Translational Sciences (NCATS).
Vif-A3F inh: qHTS for Inhibitors of Vif-A3F Interactions: qHTS; HeLa A3F-eYFP + Vif (tagged APOBEC3F with the HIV-1 protein that degrades it), YFP fluorescence increase; Potency, µM (series often up to 46.1 µM), for the others: at the highest dose activity, negative = active; actives 0.2% (n = 390,000); AID 602313, 2012; also: potency is read from the fitted curve at half-maximal effect; % of control where 0% means no effect; nearly all actives have a fitted effect of over 65% in size
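HeLa cells stably expressing A3F-eYFP plus Vif, plated and incubated overnight at 37 deg C, then exposed to compounds overnight at 37 deg C. Blocked degradation read as raised yellow fluorescence (Ex 488/Em 500-530).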
SW480 rerep: A quantitative high throughput screen for small molecules that induce DNA re-replication in SW480 colon adenocarcinoma cells | SW480 DNA re-replication, Hoechst DNA content imaging, 48 h | Potency, µM (doses to about 46.1 µM), for inactives: at the highest dose re-replication activation, actives largely listed as activators | actives 1.8% (n = 340,000); also: potency is read from the fitted curve at half-maximal effect; % of control where 0% means no effect; nearly all actives have a fitted effect of over 55% in size
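Quantitative HTS format with DMSO vehicle controls; 48 hr drug incubation at 37 C, then 40 min Hoechst staining and scanning imager measurement at 405 nm excitation.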
Giardia killer: Small Molecules that selectively kill Giardia lamblia: qHTS. Giardia lamblia trophozoite viability. activity change, % at 7.66 µM, hits read low. actives 0.15% (n = 340,000); in the data active = activity change below about -80%; inconclusive = between about -30% and that limit;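 also: parasites exposed to compound for two days anaerobically before the ATP read; % is scaled to controls: 0 for no effect and ±100 for the full control effect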
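ATP-content bioluminescence gauges trophozoite survival. Cells (100/well) receive compound and incubate anaerobically for 48 hrs at 37 deg C; detection reagent follows for 15-30 min at room temperature.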
MCF10A rereplic: A quantitative high throughput screen for small molecules that induce DNA re-replication in MCF 10a normal breast cells; MCF 10A DNA re-replication, Hoechst nuclear intensity, 48 h; Potency, µM (doses to about 46.1 µM), inactives show at the highest dose activity, positive = re-replication, most hits filed as activators; actives 2.9% (n = 350,000); AID 624296, 2012; also: potency is read from the fitted curve at half-maximal effect; % of control where 0% means no effect; nearly all actives have a fitted effect of over 50% in size
Vif-APOBEC3G blk: qHTS for Inhibitors of Vif-A3G Interactions: qHTS | DNA dC->dU-editing enzyme APOBEC-3G (Homo sapiens), Q9HC16 | HeLa A3G-eYFP + Vif (tagged APOBEC3G with the HIV-1 protein that degrades it), YFP fluorescence, overnight | Potency, µM (titrated, usually from 46.1 µM), without a hit: at the highest dose activity, negative = active, usual class: inhibitors | actives 0.076% (n = 410,000); also: potency is read from the fitted curve at half-maximal effect; % is scaled to controls: 0 for no effect and ±100 for the full control effect; nearly all actives have a fitted effect of over 60% in size
Target sequence (Q9HC16 whole entry, looked up): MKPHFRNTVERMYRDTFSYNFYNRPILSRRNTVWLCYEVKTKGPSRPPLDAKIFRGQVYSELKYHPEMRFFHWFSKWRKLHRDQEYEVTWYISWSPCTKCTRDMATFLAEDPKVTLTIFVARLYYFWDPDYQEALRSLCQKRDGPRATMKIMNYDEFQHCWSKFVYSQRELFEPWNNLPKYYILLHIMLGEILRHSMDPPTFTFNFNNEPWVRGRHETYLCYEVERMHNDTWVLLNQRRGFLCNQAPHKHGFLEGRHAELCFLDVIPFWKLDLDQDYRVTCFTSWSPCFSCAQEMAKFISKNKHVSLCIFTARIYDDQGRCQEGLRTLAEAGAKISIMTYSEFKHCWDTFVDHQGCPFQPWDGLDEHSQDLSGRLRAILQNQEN
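HeLa cells stably expressing Vif and C-terminally eYFP-tagged A3G, seeded overnight at 37 deg C, then exposed to compound by pintool overnight at 37 deg C. Rise in yellow fluorescence (Ex 488/Em 500-530, Acumen) marks blocked Vif-driven A3G degradation.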
IL1B secr inh: qHTS for Inhibitors of Inflammasome Signaling: IL-1-beta AlphaLISA Primary Screen; actives 4.7% (n = 360,000); THP-1 LPS/ATP IL-1B secretion, AlphaLISA, 16 h; active compounds read low; activity change, % at 57.5 µM; in the data active = activity change below about -50%; inconclusive = mostly about -30% to -49%; also: % is scaled to controls: 0 for no effect and ±100 for the full control effect
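THP-1 cells pretreated 1 hr with compounds (up to 57.5 uM final), then stimulated with LPS (250 ng/mL final) plus ATP (1.25 mM final); secreted IL-1B measured by AlphaLISA after 16 hr, decreased signal indicating inhibition.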
Starred values were filed as active, the others as inactive; u = inconclusive; x = no result given; [ ] = remark or other dose. Most compounds without a hit are left out; they make up all but 6.9% or so of the library. Unless noted, calls follow the shape of the dose curve; as a rule, active = well fitted curve in the direction sought with a large enough effect; inconclusive = small, poorly fitted or top-dose-only effect, or another doubt; inactive = no such curve, though single readings can be large; an effect the other way counts as inactive or inconclusive.

SMILES | Vif-A3F inh | SW480 rerep | Giardia killer | MCF10A rereplic | Vif-APOBEC3G blk | IL1B secr inh
COc1ccc(Sc2ccc(-c3nc4cnccn4c3NC3CCCCC3)cc2OC)cc1 | u | 18µM* | 9 | 3.3µM* | -5% | u
N#Cc1cc2c(=O)n3ccccc3nc2n(-c2ccc(Cl)cc2)c1=O | 1% | u | -1 | 0.52µM* | -1% | -3
COc1cccc(-c2ccc3c(N)c(C(=O)c4ccc(Cl)cc4)sc3n2)c1 | u | x | x | x | 10µM* | x
COc1cccc(C(=O)Nc2ccccc2-c2nnc(-c3ccc(C(C)(C)C)cc3)o2)c1 | -3% | x | x | x | -3% | x
Cc1ccc2cccc(O)c2n1 | x | x | x | x | 0% | x
COc1ccc(Nc2ncnc3onc(C)c23)c(OC)c1 | -3% | x | x | x | 3% | x
Cc1ccc(Cl)cc1NC(=O)CCc1c(C)nc2c3cccnc3nn2c1C | 7% | x | x | x | -1% | x
O=C(Oc1ccc(Cl)c2cccnc12)c1cccc([N+](=O)[O-])c1 | -15% | x | 6 | 3.7µM* | u | -18
CCO[C@H]1OC(C(=O)N2CCN(Cc3ccccc3)CC2)=C[C@@H](c2ccc(C(F)(F)F)cc2)[C@@H]1CCCO | -11% | 8% | -9 | 2% | -4% | -60*
Cc1ccc2[nH]c(=O)c(CN(CCCN3CCOCC3)C(=O)Nc3cccc(Cl)c3)cc2c1 | 2% | 16% | 5 | u | -4% | -58*
CN(Cc1ccccc1F)c1nc(-c2cccnc2)nc2ccccc12 | -7% | -5% | 11 | u | -3% | -76*
Cc1cn2c(=O)cc(COC(=O)c3cccc(NC(=O)c4ccc(C(C)(C)C)cc4)c3)nc2s1 | -5% | x | x | x | -5% | x
Clc1ccc(-c2csc(Nc3ccccc3)[n+]2Cc2ccco2)c(Cl)c1 | 8% | -18% | -28 | u | 1% | -8
COc1cc(C(C)=O)ccc1OCCN1CCC(Cc2ccccc2)CC1 | 2% | 11% | 4 | u | 2% | -64*
COc1ccccc1N1CCN(S(=O)(=O)c2ccc([N+](=O)[O-])cc2)CC1 | 1% | x | x | x | -7% | -4
COC(=O)c1cc(Nc2cc(C)c3ccc(O)cc3n2)cc(C(=O)OC)c1 | 2% | u | -8 | 15µM* | -4% | -65*
CCCCC(=O)OC1CCC2C3CCc4cc(O)ccc4C3CCC12C (stereo not given) | 6% | u | -8 | u | -10% | 1
CC(C)N(C(=O)[C@H]1C[C@H](CC(=O)NC(C)(C)C)C(=O)N2CCc3c([nH]c4cc(-c5ccco5)ccc34)[C@]12C)C(C)C | -25% | 1% | 7 | u | 2% | -67*
CCc1ccc(-n2c(=O)c3cccnc3n2CC(=O)N(CC)c2cccc(C)c2)cc1 | -1% | x | x | x | 0% | x
O=C(NC(c1ccc(-c2ccccc2)cc1)c1cnccn1)C1CCN(Cc2cccs2)CC1 (stereo not given) | x | x | x | x | 0% | -11
CS(=O)(=O)N1CCN(c2ccccc2NC(=O)c2ccc([N+](=O)[O-])o2)CC1 | 6% | 2% | -98* | u | u | u
Cc1ccc(C(C[N+](=O)[O-])n2nc(C)cc2C)cc1 (stereo not given) | 4% | u | -16 | u | -9% | -1
Cc1ccc(S(=O)(=O)n2nccc2-c2c(-c3ccccc3)noc2C)cc1 | -3% | 13µM* | -2 | 12µM* | -17% | x
C/C(=N\NC(=O)c1ccc(Cl)cc1)c1cccs1 | -10% | 6% | -22 | 2% | -6% | -63*
Cc1ccc(NC(=S)NC2CCN(Cc3ccccc3)CC2)cc1 | 1% | -2% | 20 | 6% | 1% | -20
CCN1C(=O)/C(=C/c2ccc(C)s2)NC1=S | 1% | -4% | 7 | 0% | 1% | 2
